Sm TGR block – inhibitors of Schistosoma mansoni thioredoxin glutathione reductase. hit rate 3% among 360,000. Potency, µM (highest dose often 114 µM), most hits filed as inhibitors. purified TGR, DTNB reduction, TNB absorbance 405 nm. Q962Y6; also: nearly all actives have a fitted effect of over 60% in size
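Kinetic colorimetric format: TGR-catalysed, NADPH-driven DTNB reduction monitored via TNB absorbance. Enzyme dispensed at 20 nM; compound exposure 15 min at room temperature before reaction start.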
SARS PLpro yeast-1 – inhibitors of SARS-CoV papain-like protease in yeast; AID 485353; hit rate 0.19% among 330,000; S. cerevisiae expressing SARS-CoV PLpro, growth rescue; Potency, µM (top dose mostly 32.9 µM), hits mostly activators; calls by dose curve; also: nearly all actives have a fitted effect of over 55% in size
LmPK inh – blocks Leishmania mexicana pyruvate kinase activity | purified LmPK, Kinase-Glo ATP luminescence, 1 h | hit rate 0.37% among 290,000 | Potency, µM (top dose mostly 57.5 µM), hits mostly inhibitors | AID 1721
Target sequence (Q27686 whole entry, looked up): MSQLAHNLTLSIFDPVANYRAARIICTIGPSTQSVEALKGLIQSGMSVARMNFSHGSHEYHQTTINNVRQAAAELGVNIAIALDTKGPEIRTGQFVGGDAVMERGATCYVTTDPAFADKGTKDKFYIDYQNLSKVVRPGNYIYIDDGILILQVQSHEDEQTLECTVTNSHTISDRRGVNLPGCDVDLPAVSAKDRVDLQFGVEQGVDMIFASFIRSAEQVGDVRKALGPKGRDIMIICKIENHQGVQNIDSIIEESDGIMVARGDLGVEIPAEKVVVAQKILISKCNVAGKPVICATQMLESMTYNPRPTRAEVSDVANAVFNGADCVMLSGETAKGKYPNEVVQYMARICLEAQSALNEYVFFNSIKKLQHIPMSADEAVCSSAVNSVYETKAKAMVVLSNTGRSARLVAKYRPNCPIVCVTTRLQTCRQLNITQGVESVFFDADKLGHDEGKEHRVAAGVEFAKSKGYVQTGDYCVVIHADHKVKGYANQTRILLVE
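Kinase-Glo luminescence read after 1 h RT reaction of 0.1 nM LmPK with 0.5 mM PEP and 0.1 mM ADP. Activity scaled between uninhibited and enzyme-free controls.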
TbPYK inhibitor – T. brucei pyruvate kinase inhibition. Q57TT1. TbPYK enzyme, Kinase-Glo Plus ATP luminescence, 45 min. Potency, µM (series often up to 76.8 µM), actives largely listed as inhibitors. hit rate 0.12% among 410,000; also: nearly all actives have a fitted effect of over 50% in size
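Enzyme and substrate buffer are dispensed first and compound is pin-transferred. ADP at 130 uM final then starts the reaction, which runs 45 min at room temperature. Detection reagent is added for 10 min before luminescence is imaged.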
RE007 growth inh – less growth of the S. pombe RE007 Vpr strain. hit rate 0.21% among 360,000. AID 651644. Potency, µM (titrated, usually from 92.2 µM), actives largely listed as inhibitors. S. pombe RE007 Vpr strain, BacTiter-Glo ATP luminescence, 24 h; active = well fitted falling curve with a large enough effect; inconclusive = small, poorly fitted or top-dose-only effect; inactive = no such curve, though single readings can be large or run the other way; also: nearly all actives have a fitted effect of over 50% in size
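Fission yeast RE007 carrying one integrated HIV-1 vpr copy, seeded at OD 0.01 in PMG+AL medium with 23 nL pinned compound. Grown 24 h at 30 degrees; viability read by BacTiter-Glo luminescence after 5 min.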
NS1 inh – inhibitors of influenza NS1 protein function. Potency, µM (doses to about 46.1 µM). hit rate 0.4% among 270,000; calls by dose curve; also: actives are rising curves; nearly all actives have a fitted effect of over 50% in size
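S. cerevisiae expressing influenza A NS1, grown in glucose, washed, then diluted 1:100 into pH 6.0 -URA galactose medium with 23 nl compound. Growth recovery read as OD600; NS1-free strain serves as control.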
SARS PLpro yeast-2 – Inhibits SARS-CoV PLP in yeast, hit validation. hit rate 19% among 1,000. AID 652038. shares compounds with SARS PLpro yeast-1. yeast expressing SARS-CoV PLpro, growth phenotype rescue. calls only; call rule not given here
Numbers stand for hits; [ ] = dose if it differs, or a comment. Sampled rows, rich in hits. Any-hit rate of the full collection: about 3.3%. Unless noted, calls follow the shape of the dose curve; as a rule, active = well fitted curve in the direction sought with a large enough effect; inconclusive = small, poorly fitted or top-dose-only effect, or another doubt; inactive = no such curve, though single readings can be large; an effect the other way counts as inactive or inconclusive.

Screening CCCCn1c(O)c(/C=N/NC(=O)c2ccncc2)c(=O)[nH]c1=S returned Sm TGR block inconclusive, SARS PLpro yeast-1 inactive, LmPK inh inactive, TbPYK inhibitor inactive, RE007 growth inh inactive and NS1 inh inactive.
`CC(C)n1cnnc1SCC(=O)NC(=O)c1ccccc1` gave Sm TGR block inactive, SARS PLpro yeast-1 inconclusive, TbPYK inhibitor inactive, RE007 growth inh inactive and SARS PLpro yeast-2 inactive.
For COc1cc(-c2cc3n(C)c(C)c(CCC(=O)NC4CCC(C)CC4)c(=O)n3n2)cc(OC)c1OC (configuration not stated) the results were Sm TGR block inactive and TbPYK inhibitor inactive.
CC(C)C(=O)NC(c1cccs1)c1cc([N+](=O)[O-])c2cccnc2c1O (configuration not stated) was read as Sm TGR block inactive, SARS PLpro yeast-1 inconclusive, LmPK inh inactive, TbPYK inhibitor inactive, RE007 growth inh inactive, NS1 inh inactive and SARS PLpro yeast-2 inactive.
`CCn1c(O)c(/C=N/NC(=O)c2ccncc2)c(=O)n(CC)c1=S` gave Sm TGR block inactive, SARS PLpro yeast-1 inconclusive, LmPK inh inactive, TbPYK inhibitor inactive, RE007 growth inh inactive, NS1 inh inactive and SARS PLpro yeast-2 inactive.
For CCNC(=S)N/N=C/c1cccs1 the results were Sm TGR block inconclusive, SARS PLpro yeast-1 inconclusive, LmPK inh inactive, TbPYK inhibitor inactive, RE007 growth inh inactive, NS1 inh inactive and SARS PLpro yeast-2 active.
For O=C(CCl)Nc1cccc2ncccc12 the results were Sm TGR block 45µM, SARS PLpro yeast-1 11µM, LmPK inh inactive, TbPYK inhibitor inactive, RE007 growth inh inactive, NS1 inh inactive and SARS PLpro yeast-2 active.
`Cc1cc(O)c(Sc2ncn[nH]2)cc1NS(=O)(=O)c1ccc(Cl)cc1` gave Sm TGR block inactive, SARS PLpro yeast-1 inactive, TbPYK inhibitor inactive and RE007 growth inh inactive.
Screening CCOc1ccc(CNC(=S)NCc2ccc(OCC)cc2)cc1 returned Sm TGR block inactive, SARS PLpro yeast-1 13µM, LmPK inh inactive, TbPYK inhibitor inactive, RE007 growth inh inactive, NS1 inh inactive and SARS PLpro yeast-2 active.
For CCC(C)(C)n1nnnc1C(c1cc2cc(C)cc(C)c2[nH]c1=O)N1CCN(Cc2ccc3c(c2)OCO3)CC1 (configuration not stated) the results were Sm TGR block inconclusive, SARS PLpro yeast-1 inactive, LmPK inh inactive, TbPYK inhibitor inactive, RE007 growth inh inactive and NS1 inh inactive.
`COc1ccc(C2C=C(C34CC5CC(CC(C5)C3)C4)NC(=S)N2)cc1OC` (configuration not stated) gave Sm TGR block inactive, SARS PLpro yeast-1 14µM, LmPK inh inactive, TbPYK inhibitor inactive, RE007 growth inh inactive, NS1 inh inactive and SARS PLpro yeast-2 active.
Screening Fc1ccc(Nc2nc3nonc3nc2Nc2cccc(C(F)(F)F)c2)cc1 returned Sm TGR block inactive and TbPYK inhibitor inactive.
CCCCCn1c(=O)c2c(nc3n2CCN3c2ccc(Br)cc2)n(C)c1=O was read as Sm TGR block inactive and TbPYK inhibitor inactive.
`CCN1CC2=C(OC(N)=C(C#N)C2c2ccccc2)/C(=C\c2ccccc2)C1` (configuration not stated) gave Sm TGR block inconclusive, SARS PLpro yeast-1 inactive, LmPK inh inactive, TbPYK inhibitor inactive, RE007 growth inh inactive and NS1 inh inactive.
Cc1sc(NC(=O)CSc2n[nH]c(N)n2)c(C#N)c1C was read as TbPYK inhibitor inactive and RE007 growth inh inactive.
For CCCNC(=S)NCc1ccc(Cl)cc1 the results were Sm TGR block inactive, SARS PLpro yeast-1 inconclusive, LmPK inh inactive, TbPYK inhibitor inactive, RE007 growth inh inactive, NS1 inh inactive and SARS PLpro yeast-2 inactive.
For CN1C[C@H](C(=O)N[C@@]2(C)O[C@@]3(O)[C@H]4CCCN4C(=O)[C@@H](Cc4ccccc4)N3C2=O)C=C2c3cccc4[nH]cc(c34)C[C@@H]21 the results were NS1 inh inactive.
For COc1ccc(C(=O)CSc2nnc(NC(=O)C3CC(=O)N(c4ccccc4)C3)s2)cc1 (configuration not stated) the results were Sm TGR block inactive, SARS PLpro yeast-1 inconclusive, LmPK inh inactive, TbPYK inhibitor inactive, RE007 growth inh inactive, NS1 inh inactive and SARS PLpro yeast-2 inconclusive.
Cc1ccc(N(C)C(CNS(=O)(=O)c2ccccc2)c2ccccc2)cc1 (configuration not stated) was read as Sm TGR block inactive and TbPYK inhibitor inactive.
Screening Cc1ccc(C)c(S(=O)(=O)NCC(c2ccco2)N2CCc3ccccc3C2)c1 (configuration not stated) returned Sm TGR block inactive, SARS PLpro yeast-1 inactive, TbPYK inhibitor inactive and RE007 growth inh inactive.
Cc1ccc(S(=O)(=O)N(C)C[C@@H]2Oc3ccc(NC(=O)Nc4cccc5ccccc45)cc3C(=O)N([C@H](C)CO)C[C@H]2C)cc1 was read as SARS PLpro yeast-1 5µM, TbPYK inhibitor inactive, RE007 growth inh inactive and SARS PLpro yeast-2 inactive.
CC(C)Oc1ccc(/C=N/NC(N)=S)cc1 was read as Sm TGR block inactive, SARS PLpro yeast-1 inconclusive, LmPK inh inactive, TbPYK inhibitor inactive, RE007 growth inh inactive, NS1 inh inactive and SARS PLpro yeast-2 active.
`CC(C)C(=O)NC(c1cccc([N+](=O)[O-])c1)c1ccc2cccnc2c1O` (configuration not stated) gave Sm TGR block inactive, SARS PLpro yeast-1 3.2µM, LmPK inh inactive, TbPYK inhibitor inactive, RE007 growth inh inactive and SARS PLpro yeast-2 inactive.
For COc1cc(NC(=O)c2c(-c3ccc(C)cc3)nnc3ccccc23)cc(OC)c1OC the results were Sm TGR block inactive and TbPYK inhibitor inactive[15.4 µM].
C[C@H](CO)N1C[C@H](C)[C@@H](CN(C)Cc2ccc(C(=O)O)cc2)Oc2c(NC(=O)Cc3ccccc3)cccc2C1=O was read as SARS PLpro yeast-1 11µM, TbPYK inhibitor inactive, RE007 growth inh inactive and SARS PLpro yeast-2 inactive.
Screening COc1ccc(C(NC(C)=O)c2ccc3cccnc3c2O)c(OC)c1 (configuration not stated) returned Sm TGR block inactive, SARS PLpro yeast-1 2.24µM, LmPK inh inactive, TbPYK inhibitor inactive, RE007 growth inh inactive, NS1 inh inactive and SARS PLpro yeast-2 active.
Screening Cc1ccccc1C(=O)Nc1cccc(C(=O)N/N=C/c2cc(Cl)cc([N+](=O)[O-])c2O)c1 returned Sm TGR block inactive, SARS PLpro yeast-1 7.9µM, LmPK inh inactive, TbPYK inhibitor inactive, RE007 growth inh inactive and SARS PLpro yeast-2 inconclusive.
For COCCNC(=S)NC(=O)CC12CC3CC(CC(C3)C1)C2 the results were Sm TGR block inactive, SARS PLpro yeast-1 inconclusive, LmPK inh inactive, TbPYK inhibitor inactive, RE007 growth inh inactive, NS1 inh inactive and SARS PLpro yeast-2 active.
For Cc1cc([N+](=O)[O-])nn1Cc1ccc(C(=O)N/N=C/c2ccc(O)cc2O)cc1 the results were Sm TGR block inactive, SARS PLpro yeast-1 3.2µM, LmPK inh inactive, TbPYK inhibitor inactive, RE007 growth inh inactive, NS1 inh inactive and SARS PLpro yeast-2 inconclusive.

Source: PubChem
